From PubChem BioAssay AID652154 (Broad Institute, 2013)
Where “and” joins values, the source holds several entries; their conditions need not be identical. Equal values may be shown once. Screen size: about 360,000 compounds; about 4,200 (1.2%) were called active.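 How the source made its calls: active means mean replicate inhibition at least 60% with every replicate also reaching 60%; inconclusive means only one of the two criteria is met; inactive means mean below 60% and not all replicates reaching 60%.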 Only a selection was taken, and actives are over-represented in it overall. Some compounds were tested as several samples or in several runs, with calls that do not always agree.

Experiment: PAX8 transcriptional activity inhibition in RMG-I – RMG-I cells, luciferase, single concentration, primary screen (AID 652154);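 further: luciferase light reporting Pax8 driven TPO promoter activity; plate controls were median of neutral control wells for no effect and mitoxantrone controls for full effect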
Conditions: RMG-I TPO-luciferase reporter, SteadyGlo, 24 h; at 12.6 µM; stronger effect = higher value

| SMILES | inhibition |
| --- | --- |
| CCCNC(=O)N1C[C@H]2[C@@H](c3ccccc31)[C@@H](CO)N2C(=O)NCCC | -23.2% (inactive) |
| CC(C)C#Cc1ccc2c(c1)O[C@@H](CN(C)C(=O)NC(C)C)[C@H](C)CN([C@H](C)CO)S2(=O)=O | -13.2% (inactive) |
| COc1ccc(NC(=O)Nc2ccc3c(c2)C(=O)N([C@H](C)CO)C[C@H](C)[C@@H](CN(C)C(=O)NC2CCCCC2)OCCCC[C@@H](C)O3)cc1 | 19.9% (inactive) |
| O=C(Cc1c[nH]c2ccccc12)N/N=C/c1cccc(F)c1 | 73.6% (active) |
| CCCCn1c(O)c(N=NC(=O)Cn2c(C(F)(F)F)nc3ccccc32)c2ccccc21 | 125% (active) |
| Cc1nc2c(c(C)nn2-c2ccccc2)c(C)c1C | 12.6% (inactive) |
| CCCNC(=O)N1[C@H](CNC(C)=O)[C@@H](c2ccc(C3=CCCC3)cc2)[C@@H]1CO | -5.47% (inactive) |
| CCCNC(=O)N1C[C@H]2[C@@H](c3ccccc31)[C@H](CO)N2C(=O)NC(C)C | -13% (inactive) |
| Cc1ccc(/C=N/NC(=O)COc2ccccc2-c2ccccc2)cc1 | 87.7% (active) |
| C[C@@H]1CN([C@@H](C)CO)C(=O)c2cc(NS(=O)(=O)c3cccs3)ccc2O[C@@H](C)CCCCO[C@@H]1CN(C)C(=O)NC1CCCCC1 | 1.62% (inactive) |
| Cn1ccc(=Nc2ccc(NC(=O)c3ccc(N=c4ccn(C)c5ccc([N+](=O)[O-])cc45)cc3)cc2)cc1 | 79.6% (active) |
| C[C@H]1CN([C@@H](C)CO)S(=O)(=O)c2ccc(-c3cccc(C#N)c3)cc2O[C@H]1CN(C)C(=O)c1ccccc1 | 15.6% (inactive) |
| Cc1cc(C)n2nc(SCC(N)=O)nc2n1 | -3.44% (inactive) |
| COc1cccc(S(=O)(=O)N2CCCCN3[C@H](C2)[C@@H](c2ccc(C4=CCCCC4)cc2)[C@@H]3CO)c1 | 12.7% (inactive) |
| C[C@H]1CCCCO[C@H](CN(C)C)[C@@H](C)CN([C@@H](C)CO)C(=O)c2cc(NC(=O)CCCN(C)C)ccc2O1 | -13.7% (inactive) |
| O=C(Nc1ccccc1)N1CCCCN2[C@H](CO)[C@@H](c3ccc(C#Cc4ccccn4)cc3)[C@H]2C1 | 10.2% (inactive) |
| COc1ccccc1C#Cc1ccc([C@@H]2[C@H](CO)N3CCCCN(C(=O)C4CCCC4)C[C@@H]23)cc1 | -8.82% (inactive) |
| CC1(C)CC(=O)C=C(N2CCOCC2)C1 | 7.18% (inactive) |
| Cc1ccc(S(=O)(=O)NC(C(=O)N2CCOCCOCCOCCOCC2)c2ccccc2)cc1 (stereo not given) | 5.5% (inactive) |
| C[C@@H]1CN([C@H](C)CO)C(=O)c2cc(C#CCN(C)C)cnc2O[C@H]1CN(C)C(=O)Cc1ccncc1 | -16.9% (inactive) |
| CCC(=O)Nc1ccc2c(c1)OC[C@H](C)N(CC1CCOCC1)C[C@@H](C)[C@@H](OC)CN(C)C2=O | 6.07% (inactive) |
| O=C(Nc1ccccc1F)N1CC(=O)N2[C@@H](CO)[C@H](c3ccc(C#CC4CCCC4)cc3)[C@@H]2C1 | 11.2% (inactive) |

| SMILES | inhibition |
| --- | --- |
| O=S(=O)(Cc1ccccc1)N1CCCCN2[C@@H](CO)[C@@H](c3ccc(-c4ccc(F)cc4)cc3)[C@@H]2C1 | 44.5% (inactive) |
| C[C@H]1CN([C@@H](C)CO)S(=O)(=O)c2ccc(C#Cc3ccccc3F)cc2O[C@@H]1CN(C)C(=O)c1ccc2c(c1)OCO2 | 72.5% (active) |
| COc1ccnc(Oc2ccccc2)c1-c1ncn[nH]1 | 84.6% (active) |
| O=C(C[C@@H]1CC[C@@H]2[C@H](COC[C@@H](O)CN2Cc2cc(F)cc(F)c2)O1)NCc1cccc(F)c1 | 16% (inactive) |
| C[C@@H]1CCCCO[C@H](CN(C)S(=O)(=O)c2ccc(F)cc2)[C@H](C)CN([C@@H](C)CO)C(=O)c2cc(NS(=O)(=O)c3ccccc3)ccc2O1 | 3.05% (inactive) |
| C[C@H]1CCCCO[C@H](CN(C)C(=O)NC2CCCCC2)[C@@H](C)CN([C@@H](C)CO)C(=O)c2cc(NC(=O)Nc3ccc4c(c3)OCO4)ccc2O1 | 66.1% (active) |
| CN(C)CCN1CCN(c2cc(-c3cccc(Cl)c3)nc3ccnn23)CC1 | -3.43% (inactive) |
| Cc1ccc(COc2ccc(/C=N/NC(=O)CN3CCCCC3)cc2)cc1 | -222% (inactive) |
| C[C@@H]1CN([C@H](C)CO)C(=O)c2cc(NC(=O)Nc3ccccc3)ccc2O[C@@H](C)CCCCO[C@H]1CN(C)Cc1ccc(C(F)(F)F)cc1 | 77.3% (active) |
| CCCCCCCCn1c2c(c(=N)c3c1CCC3)CCCC2 | 96.6% (active) |
| CN1C(=O)c2cc(NC(=O)c3cscn3)ccc2OC[C@@H]2O[C@H](CC(=O)N3CCCCC3)CC[C@H]21 | -16.1% (inactive) |
| O=C(Nc1ccc2c(c1)OCO2)N[C@@H]1CC[C@H](CC(=O)N2CCN(c3ccccc3)CC2)O[C@@H]1CO | -5.75% (inactive) |
| CC(=O)Nc1c2c(nn1-c1cccc(C)c1)CSC2 | 13.4% (inactive) |
| C[C@H]1CN([C@@H](C)CO)C(=O)Cc2cc(NC(=O)Nc3ccc(F)cc3)ccc2O[C@H]1CN(C)C(=O)Nc1ccc(C(F)(F)F)cc1 | 59.7% (inactive) |
| Cn1cnc(S(=O)(=O)N2C[C@@H]3N[C@H](C2)C3c2ccc(-c3ccccc3F)cc2)c1 (stereo not given in full) | 77.5% (active) and 26.1% (inactive) |
| COc1cc(OC)c(C(=O)Nc2ccccc2-c2ccccc2)cc1OC | -10.7% (inactive) |
| O=C(N[C@H]1CC[C@@H](CCn2cc(Cc3ccccc3)nn2)O[C@H]1CO)c1cnccn1 | -16.7% (inactive) |
| CC(C)NC(=O)Nc1ccc2c(c1)C(=O)N([C@@H](C)CO)C[C@H](C)[C@H](CN(C)C(=O)c1ccccc1)OCCCC[C@@H](C)O2 | 3.59% (inactive) |
| Cc1noc(C)c1S(=O)(=O)N(C)C[C@@H]1OCCCC[C@@H](C)Oc2ccc(NC(=O)Nc3ccccc3)cc2C(=O)N([C@H](C)CO)C[C@@H]1C | 4.8% (inactive) |
| O=C(C1CCCCC1)N1CC2(C1)[C@H](c1ccccc1)[C@@H](CO)N2CCC(F)(F)F | -17.1% (inactive) |
| COCC(=O)Nc1ccc2c(c1)C(=O)N(C)C[C@@H](OC)[C@@H](C)CN(C(=O)Cc1ccccn1)[C@@H](C)CO2 | -15.1% (inactive) |
| COc1ccc(S(=O)(=O)N2CCCCN3[C@H](CO)[C@@H](c4ccc(C#CC(C)C)cc4)[C@H]3C2)cc1 | 76.3% (active) |

| SMILES | inhibition |
| --- | --- |
| CCCC#Cc1ccc([C@H]2[C@@H](CO)N3CCCCN(S(=O)(=O)CC)C[C@H]23)cc1 | 6.07% (inactive) |
| O=S(=O)(c1ccccc1)N1C[C@@H]2[C@H](c3ccccc31)[C@H](CO)N2Cc1ccccn1 | 19.7% (inactive) |
| O=C(C[C@H]1C[C@H]2c3cc(NC(=O)C4CCC4)ccc3O[C@H]2[C@@H](CO)O1)NCc1ccc(Cl)cc1 | -5.09% (inactive) |
| CCCN1C[C@@H](C)[C@@H](OC)CN(C)C(=O)c2cc(NC(=O)Nc3cccc(F)c3)ccc2OC[C@@H]1C | 13.5% (inactive) |
| N#Cc1c(NC(=O)C2CC(Cl)=CCC2C(=O)O)sc2c1CCCCC2 (stereo not given) | -9.86% (inactive) |
| CCCC#Cc1cnc2c(c1)C(=O)N([C@@H](C)CO)C[C@@H](C)[C@@H](CN(C)C(=O)c1ccccc1)O2 | 8.32% (inactive) |
| CC(C)Cc1nnc(NC(=O)CCNC(=O)c2ccccc2Cl)s1 | -15.6% (inactive) |
| Cc1ccc(S(=O)(=O)Nc2cccc3c2O[C@H](CN(C)CC2CCCCC2)[C@H](C)CN([C@H](C)CO)C3=O)cc1 | -4.8% (inactive) |
| O=C(NCc1ccccc1Cl)[C@H]1[C@H](CO)[C@H]2Cn3c(cccc3=O)[C@H]2N1C(=O)C1CCC1 | -12.8% (inactive) |
| COc1ccc(NC(=O)N[C@H]2CC[C@H](CCn3cc(-c4ccccc4F)nn3)O[C@H]2CO)cc1 | -4.51% (inactive) |
| COc1ccc(CN(C)C[C@@H]2OCCCC[C@@H](C)Oc3ccc(NC(=O)Nc4ccc(C(F)(F)F)cc4)cc3C(=O)N([C@H](C)CO)C[C@H]2C)cc1 | -16.7% (inactive) |
| CO[C@H]1O[C@H](CO)[C@@H](OC(=O)Nc2ccc(C(F)(F)F)cc2)[C@H](OC(=O)Nc2ccc3c(c2)OCO3)[C@H]1OC(=O)Nc1ccc2c(c1)OCO2 | 72.5% (active) |
| CC(C)NC(=O)N[C@H]1CC[C@@H](CC(=O)NCc2ccc(Oc3ccccc3)cc2)O[C@@H]1CO | -20.9% (inactive) |
| CO[C@H]1CN(C)C(=O)c2ccc(NC(=O)C3CCC3)cc2OC[C@@H](C)NC[C@H]1C | 9.77% (inactive) |
| Cc1cccc(NC(=O)c2ccc([N+](=O)[O-])o2)c1 | 86.2% (active) |
| O=C(CCCO)N/N=C/c1cc(Br)ccc1O | 65% (active) |
| O=C(Nc1cccc([N+](=O)[O-])c1)N1CCc2ccccc2C1 | -115% (inactive) |
| Cc1ccc(NC(=O)Cn2nnc(C(=O)NCc3ccco3)c2N)c(C)c1 | 8.75% (inactive) |
| COCC(=O)N(C[C@H]1N[C@H](CO)[C@H]1c1ccc(C2=CCCCC2)cc1)C(C)C | 2.09% (inactive) |
| Cn1cnc(S(=O)(=O)N2C[C@@H]3N[C@H](C2)C3c2ccc(/C=C/c3ccccc3)cc2)c1 (stereo not given in full) | -2.85% (inactive) and -1.61% (inactive) |
| COc1ccccc1-c1cn(CC[C@H]2CC[C@@H](NC(=O)Cc3ccccn3)[C@@H](CO)O2)nn1 | -1.82% (inactive) |
